Data on 14 compounds can be found in PubChem BioAssay.

The nature of assay [1]: inhibitors of TNFa-induced NFkB p65 translocation, primary screen, imaging, HUVEC, MLSMR starter and 10KST1 sets (AID 438;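 active means inhibition above 20% together with a positive visual image hit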;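 further: compound added about 3h40 before a 20 min TNFalpha stimulation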;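 on inhibition: signal is the nuclear over cytoplasmic p65 intensity ratio per well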). Conditions: HUVEC TNFa-induced p65 nuclear translocation; cell count: measured here: nuclei count (cytotoxicity indicator), at 2.08 µM; inhibition: at 2 µM, stronger effect = higher value, 0% TNFa-plus-vehicle, 100% no-TNFa wells.
Assay [2] in a line: reduction of polyQ htt aggregates in cells – imaging, exon1htt(103Q)mCFP cells, high-content imaging, primary screen (AID 483;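 active means visual image review flags a hit and inhibition of aggregation exceeds 20%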;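 further: compound exposure lasted 3 days before fixation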;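 on nuclei count: percent of the per-plate median nuclei count of sample wells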). As to conditions: exon1htt(103Q)mCFP cell line, aggregate imaging, at 2 µM; inhibition of aggregation: stronger effect = higher value; nuclei count: measured here: cell count, toxicity.
Assay [3] in a line: endothelial E-selectin expression blockers – imaging, HUVEC, immunofluorescence, MLSMR starter and 10KST1 sets, primary screen (AID 487).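 On inhibition: signal is fraction of cell area covered by stained E-selectin grains.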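 On nuclei count: 100% = median nuclei count of all wells on the same plate.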 As to conditions: HUVEC TNFalpha-induced E-selectin immunofluorescence imaging, at 2 µM; inhibition: stronger effect = higher value; nuclei count: measured here: cell number, toxicity.
Assay [4] deals with Voltage-gated potassium channel subunit beta-2 (Rattus norvegicus) (UniProt P62483). In words: inhibitors of rat Kvbeta2 reductase activity – biochemical, NADPH fluorescence, primary screen (AID 622;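 active means fluorescence slope higher than the sample average by over 3 SD, cut at about -0.22 in these data, passing the limit was not always enough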;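 further: slope of raw intensity against log time taken from 70 to 1610 s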). Conditions: recombinant KvBeta, 4-cyanobenzaldehyde reduction, at 10 µM, stronger effect = higher value.
For assay [5] the target is unchanged. The assay can be described thus: enhancers of rat Kvbeta2 NADPH turnover – biochemical, NADPH fluorescence, primary screen (AID 623;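 active means NADPH fluorescence slope more negative than the mean of all samples by about 3 SD, 99.7% confidence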;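 further: fluorescence intensity change per second fitted from 20 to 320 s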). Conditions: Recombinant KvBeta, NADPH fluorescence decrease slope, 10 min; at 10 µM; stronger effect = lower value.
The target in assay [6] is Alpha-2C adrenergic receptor (Homo sapiens) (UniProt P18825). The assay can be described thus: compounds altering alpha2C-coupled GIRK flux – cell-based, HEK293 alpha2C/GIRK1/2, thallium flux, primary screen (AID 624;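 active means fluorescence slope after compound addition differing from the mean of all screened samples at 99.7% confidence, in either direction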;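 further: slope of fluorescence ratio to pre-addition baseline per second over 15 to 24 s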). Conditions: thallium flux BTC fluorescence, at 10 µM, actives lie on both sides.
The nature of assay [7]: blockers of RIG-like receptor reporter activation – cell-based, Sendai virus stimulus, luciferase, 10K MLSCN set, TLR/RLR signaling modifier project, primary screen (AID 602276;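 active means inhibition at or above 50% at 10 µM; inactive means inhibition below 50%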;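 further: firefly luciferase from ISG56 promoter only with Renilla not read in this screen; 0% = Sendai virus plus DMSO and 100% = medium plus DMSO without virus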). Conditions: HEK293 RL24 IRF3 luciferase reporter, at 10 µM, stronger effect = higher value. A general note: Reporter assays use an easily measured gene product as a stand-in for the process of interest.
Assay [8] is described as follows: TLR3 IRF3 reporter activation blockers – cell-based, poly I:C stimulus, luciferase, 10K MLSCN set, primary screen (AID 602277;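 active means inhibition of the reporter signal at or above 50%; inactive means inhibition below 50%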). As to conditions: HEK293-TLR3 RL24 IRF3 luciferase reporter, at 10 µM, stronger effect = higher value.

As usually defined, the inhibition is the change of the read-out against control, counted positive when it falls.

Each structure is given as a SMILES string. Active and inactive are the calls of the source.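 How the source made its calls, unless noted: active means visually confirmed hit in the image check and inhibition above 20%; inconclusive means visually confirmed hit but inhibition not above 20%; inactive means no visual hit in the image check.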

Sequence of Alpha-2C adrenergic receptor (Homo sapiens) (P18825 whole entry, looked up): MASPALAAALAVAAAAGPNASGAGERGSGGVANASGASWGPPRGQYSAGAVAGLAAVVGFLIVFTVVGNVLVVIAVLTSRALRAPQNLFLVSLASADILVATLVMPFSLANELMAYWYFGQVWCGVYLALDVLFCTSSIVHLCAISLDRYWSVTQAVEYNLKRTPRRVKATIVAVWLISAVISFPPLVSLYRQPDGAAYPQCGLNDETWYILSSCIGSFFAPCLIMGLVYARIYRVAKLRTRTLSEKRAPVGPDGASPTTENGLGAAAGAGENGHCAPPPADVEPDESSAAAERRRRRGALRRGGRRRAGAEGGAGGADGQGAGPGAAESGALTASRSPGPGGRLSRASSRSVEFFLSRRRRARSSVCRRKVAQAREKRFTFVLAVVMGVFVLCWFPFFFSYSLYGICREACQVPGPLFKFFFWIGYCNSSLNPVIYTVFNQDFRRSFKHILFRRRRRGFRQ
Sequence of Voltage-gated potassium channel subunit beta-2 (Rattus norvegicus) (P62483 whole entry, looked up): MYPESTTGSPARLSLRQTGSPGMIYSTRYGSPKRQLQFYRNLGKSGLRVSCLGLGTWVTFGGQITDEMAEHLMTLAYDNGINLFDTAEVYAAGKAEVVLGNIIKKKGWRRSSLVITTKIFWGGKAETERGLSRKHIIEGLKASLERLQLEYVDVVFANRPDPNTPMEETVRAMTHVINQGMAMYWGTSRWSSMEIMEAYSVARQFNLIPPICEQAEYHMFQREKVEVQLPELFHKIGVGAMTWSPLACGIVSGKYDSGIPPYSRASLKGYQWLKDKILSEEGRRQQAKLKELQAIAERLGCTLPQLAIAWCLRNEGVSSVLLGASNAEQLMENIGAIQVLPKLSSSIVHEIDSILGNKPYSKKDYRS

For the compound `O=C(Nc1ccc(F)cc1)N(CCCN1CCOCC1)Cc1cc2cc3c(cc2[nH]c1=O)OCO3`, the cell count in assay [1] was 633. Moreover, the inhibition is -3% (inactive) in assay [1], -27.7% (inactive) in assay [3], 15.6% (inactive) in assay [7] and 28.6% (inactive) in assay [8]. In assay [2], the inhibition of aggregation was -34.9% (inactive). In addition, the results for the nuclei count in assay [2] and in assay [3] were 105% and 114%, respectively. The fluorescence slope in assay [4] was -0.362 (inactive). Also, the NADPH fluorescence slope in assay [5] is -4.4e-05 (inactive). For the same compound, the slope in assay [6] was 0.00497 (inactive).
On to `CCOC(=O)N1CCN(CC(=O)Nc2cc(C)nn2-c2nc3ccccc3s2)CC1`, for which, in assay [1], the cell count amounted to 859. Moreover, the inhibition was 9.9% (inactive) in assay [1], -132% (inactive) in assay [3], 13.7% (inactive) in assay [7] and 27.3% (inactive) in assay [8]. In addition, the inhibition of aggregation in assay [2] was -38.2% (inactive). For the same compound, the nuclei count in assay [2] was 101%; in assay [3], 122%. Moreover, the fluorescence slope in assay [4] is -0.609 (inactive). Also, in assay [5], the NADPH fluorescence slope is 2.4e-05 (inactive). For the same compound, in assay [6], the slope was 0.00559 (inactive).
Consider `Cc1cc(NC(=O)COC(=O)C2COc3ccccc3O2)no1` (centres undefined), for which the cell count in assay [1] came to 734. The inhibition in assay [1] was -5.3% (inactive); in assay [3] it was -15.9% (inactive); in assay [7], 7.14% (inactive); in assay [8], 12.6% (inactive). Moreover, the inhibition of aggregation in assay [2] was -24.5% (inactive). Also, the nuclei count came to 106% in assay [2] and 103% in assay [3]. Moreover, the fluorescence slope in assay [4] was -0.407 (inactive). Besides, in assay [5], the NADPH fluorescence slope is -7.6e-05 (inactive). Besides, the slope in assay [6] was 0.00343 (inactive).
As for `O=C(O)c1cc2nc(-c3ccc(F)cc3)cc(C(F)(F)F)n2n1`, the cell count in assay [1] is 435. Further, the inhibition is 4.9% (inactive) in assay [1], 26.5% (inactive) in assay [3], 0.989% (inactive) in assay [7] and 19.6% (inactive) in assay [8]. In addition, in assay [2], the inhibition of aggregation was -0.7% (inactive). Also, the nuclei count in assay [2] came out at 97.9%; in assay [3] it was 110%. Further, the fluorescence slope in assay [4] is -0.385 (inactive). In addition, in assay [5], the NADPH fluorescence slope is -4.1e-05 (inactive). Moreover, in assay [6], the slope is 0.00272 (inactive).
In the case of `COc1ccccc1-n1c(=O)[nH]c2c(C(N)=O)nc(-c3cccnc3)nc21`, in assay [1], the cell count was 679. In addition, the inhibition is -5.2% (inactive) in assay [1], -19.1% (inactive) in assay [3], 15.6% (inactive) in assay [7] and -10.2% (inactive) in assay [8]. Moreover, in assay [2], the inhibition of aggregation is -20.4% (inactive). The nuclei count was 101% in assay [2] and 104% in assay [3]. For the same compound, the fluorescence slope in assay [4] was -0.516 (inactive). For the same compound, the NADPH fluorescence slope in assay [5] is -3.5e-06 (inactive). In addition, the slope in assay [6] is 0.00612 (inactive).
For `CCOC(=O)N1CCN(C(=O)COc2ccc(S(=O)(=O)NC3CCCCC3)cc2C)CC1`, in assay [1], the cell count was found to be 536. In addition, the inhibition in assay [1] was 9.7% (inactive); in assay [3] it was -31.8% (inactive); in assay [7], 3.18% (inactive); in assay [8], -12.8% (inactive). Moreover, in assay [2], the inhibition of aggregation was -14.2% (inactive). For the same compound, the nuclei count stood at 105% in assay [2] and 93.5% in assay [3]. Further, the fluorescence slope in assay [4] is -0.644 (inactive). For the same compound, the NADPH fluorescence slope in assay [5] was -4.2e-05 (inactive). Also, the slope in assay [6] was 0.00446 (inactive).
For the compound `CC1(C)Cc2cccc(OCC(O)CN3CCN(c4ccccn4)CC3)c2O1` (centres undefined), the cell count in assay [1] turned out to be 518. In addition, the inhibition in assay [1] is -7.3% (inactive); in assay [3], -90.2% (inactive); in assay [7], -6.85% (inactive); in assay [8], -0.552% (inactive). Besides, the inhibition of aggregation in assay [2] is 3.5% (inactive). Further, the nuclei count in assay [2] is 92.3%; in assay [3], 111%. The fluorescence slope in assay [4] was -0.624 (inactive). For the same compound, the NADPH fluorescence slope in assay [5] is -2e-05 (inactive). Moreover, the slope in assay [6] was 0.00547 (inactive).
For `CCCS(=O)(=O)N1CCC(C(=O)NCCN2CCCC2)CC1`, the cell count in assay [1] was found to be 201. Moreover, the inhibition was -6.8% (inactive) in assay [1], 30.3% (inactive) in assay [3], 13.8% (inactive) in assay [7] and 19.2% (inactive) in assay [8]. The inhibition of aggregation in assay [2] was 12.3% (inactive). The nuclei count was found to be 104% in assay [2] and 70.1% in assay [3]. Moreover, the fluorescence slope in assay [4] was -0.405 (inactive). In assay [5], the NADPH fluorescence slope is -3.3e-05 (inactive). In assay [6], the slope was 0.00665 (inactive).
As to `CCc1nnc(NC(=O)CSc2nnc3scc(-c4ccc(C)cc4)n23)s1`, in assay [1], the cell count is 684. The inhibition is -32.6% (inactive) in assay [1], -5.3% (inactive) in assay [3], 14.5% (inactive) in assay [7] and 14.2% (inactive) in assay [8]. In addition, the inhibition of aggregation in assay [2] is 9.1% (inactive). The nuclei count in assay [2] is 96.5%; in assay [3], 104%. The fluorescence slope in assay [4] was -0.504 (inactive). Also, in assay [5], the NADPH fluorescence slope is -0.000345 (inactive). The slope in assay [6] was 0.00638 (inactive).
In the case of `CC(=O)NC(Cc1cc(C)ccc1C)C(=O)N1CCN(C(=O)Nc2ccc(C(C)=O)cc2)CC1` (centres undefined), the cell count in assay [1] turned out to be 324. For the same compound, the inhibition was -2.1% (inactive) in assay [1], -23.1% (inactive) in assay [3], 2.34% (inactive) in assay [7] and -13% (inactive) in assay [8]. Also, the inhibition of aggregation in assay [2] was -26% (inactive). Besides, the nuclei count in assay [2] stood at 106%; in assay [3], 99.8%. Further, in assay [4], the fluorescence slope was -0.378 (inactive). The NADPH fluorescence slope in assay [5] was -4.4e-05 (inactive). The slope in assay [6] is 0.00656 (inactive).
On to `Cc1ccc(-c2oc3ccccc3c(=O)c2O)cc1`, for which the cell count in assay [1] was 559. The inhibition in assay [1] was -12% (inactive); in assay [3], 2.6% (inactive); in assay [7] it was -10.6% (inactive); in assay [8] it was -26.8% (inactive). Besides, in assay [2], the inhibition of aggregation is -15.8% (inactive). In addition, the nuclei count in assay [2] was 15.8%; in assay [3], 105%. For the same compound, in assay [4], the fluorescence slope is -0.0172 (active). Besides, the NADPH fluorescence slope in assay [5] is -2.7e-06 (inactive). The slope in assay [6] was 0.00718 (inactive).
In the case of `CCCCOc1ccc(S(=O)(=O)n2c(C)nc3ccccc32)cc1`, the cell count in assay [1] turned out to be 445. For the same compound, the inhibition in assay [1] was -1.5% (inactive); in assay [3] it was -286% (inactive); in assay [7], 9.07% (inactive); in assay [8] it was 16.6% (inactive). The inhibition of aggregation in assay [2] was -1.2% (inactive). In addition, the nuclei count came out at 102% in assay [2] and 113% in assay [3]. The fluorescence slope in assay [4] was -0.387 (inactive). In addition, in assay [5], the NADPH fluorescence slope was 1.3e-05 (inactive). Further, in assay [6], the slope is 0.00302 (inactive).
As for `Cc1cccc(NC(=O)Nc2cccc(C#N)c2)n1`, the cell count in assay [1] was 907. The inhibition is -1.7% (inactive) in assay [1], -77.1% (inactive) in assay [3], -22.3% (inactive) in assay [7] and -135% (inactive) in assay [8]. The inhibition of aggregation in assay [2] is 10.2% (inactive). Moreover, the results for the nuclei count in assay [2] and in assay [3] were 112% and 121%, respectively. For the same compound, in assay [4], the fluorescence slope is -0.567 (inactive). The NADPH fluorescence slope in assay [5] was -3.2e-05 (inactive). For the same compound, the slope in assay [6] was 0.00605 (inactive).
For the compound `COc1ccc(S(=O)(=O)N(C)C2CCN(C)CC2)cc1`, the cell count in assay [1] turned out to be 843. Further, the inhibition is -2.3% (inactive) in assay [1], -73.5% (inactive) in assay [3], 7.34% (inactive) in assay [7] and 43.8% (inactive) in assay [8]. For the same compound, the inhibition of aggregation in assay [2] was -6.3% (inactive). Moreover, the figures for the nuclei count in assay [2] and in assay [3] were 128% and 114%, respectively. Besides, in assay [4], the fluorescence slope was -0.548 (inactive). The NADPH fluorescence slope in assay [5] was -5.5e-05 (inactive). The slope in assay [6] was 0.00699 (inactive).
